Results reported in PubChem BioAssay (NCATS).
Results filed as inconclusive are left out. Values without a mark were called inactive. Activity calls are given as the source filed them. Calls come from the whole dose curve; as a rule, active = well fitted inhibition curve with a large enough effect; inconclusive = small, poorly fitted or top-dose-only effect; inactive = flat fitted curve, though single readings scatter. Where a SMILES comes first, the peptide text is derived from it. [ ]: non-standard residue; d: D form. The star is where a group is joined. Benzoyl(4-tBu) = CC(C)(C)c1ccc(C(=O)*)cc1; Lys(Et2) = CCN(CC)CCCC[C@H](N)C(=O)O

Experiment: Primary qHTS for inhibitors of nuclear receptor binding SET domain protein 2 (NSD2) in an isogenic RCH-ACV NSD2 p.E1099K mutant (9B) (AID 1645876); note: nearly all actives have a fitted effect of over 70% in size
Settings: RCH-ACV (leukaemia line) NSD2 E1099K (9B) viability, CellTiter-Glo, 72 h; series mostly up to 44.9 µM; activity change, negative = viability loss: at the top concentration
% is set by controls: 0 for no effect and ±100 for the full control effect; potency is the fitted concentration of half-maximal effect.

SMILES	activity change, negative = viability loss	Potency	outcome
O=C(O)c1ccccc1-c1ccc(/C=c2\sc3nc4cc(Br)cnc4n3c2=O)o1	-0.0987% [at 17.3 µM]	–	–
O=c1[nH]nc2c3c(cccc13)NC(CN1Cc3ccccc3C1)=N2	–	20.9 µM (active)	–
O=C([O-])C[O-].[Pt+2]	0.52%	–	–
Cc1cc(O)cc2c1[C@]1(C)CC[C@H]3C(C)(C)CCC[C@]3(C)[C@H]1C2	-32.6% [at 4.96 µM]	–	–
COc1ccc2c(c1)C(c1ccc(F)cc1)=C(CN1CCCC1)CO2	-15.2%	–	–
N=C1S/C(=C\c2ccc(-c3ccc4c(c3)C(=O)NC4=O)o2)C(=O)N1c1ccc(Br)cc1	7.5% [at 17.3 µM]	–	–
CN1[C@@H]2CCC[C@H]1CC(NC(=O)c1nn(C)c3ccccc13)C2 (stereo partly drawn)	–	–	inactive
CCN(CC)CCCC[C@H](NC(=O)[C@H](CC(C)C)NC(=O)[C@H](C)NC(=O)[C@H](Cc1ccccc1)NC(=O)c1ccc(C(C)(C)C)cc1)C(=O)N[C@@H](CO)C(=O)OC ({Benzoyl(4-tBu)}-FAL[Lys(Et2)]S-OMe)	-9%	–	–
CO[C@H]1/C=C/O[C@@]2(C)Oc3c(C)c(O)c4c(O)c(c5c(nc6cc(C)ccn65)c4c3C2=O)NC(=O)/C(C)=C\C=C\[C@H](C)[C@H](O)[C@@H](C)[C@@H](O)[C@@H](C)[C@H](OC(C)=O)[C@@H]1C	–	20.9 µM (active)	–
COC(=O)[C@H]1[C@@H](O)[C@@]2(O)c3c(OC)cc(O[C@@H]4O[C@@H]([C@@H](O)CO)CO[C@H]4OC)cc3O[C@@]2(c2ccc(OC)cc2)[C@@H]1c1ccccc1	–	4.68 µM (active)	–
COc1nc(N)nc2c1ncn2C1OC(CO)C(O)C1O (stereo not drawn)	–	5.25 µM (active)	–
O=C(CCCCCCC(=O)N/N=C/c1ccc(N(c2ccccc2)c2ccccc2)cc1)NO	–	1.18 µM (active)	–
O=C(O)CCNc1cc(N2CCc3ccccc3CC2)nc(-c2cccnc2)n1	-7.36%	–	–
Cc1cc(-c2cnn3c(NCC4CC(C)(O)C4)cc(Oc4cccnc4)nc23)ccc1C(=O)NC1CC1 (stereo not drawn)	–	0.148 µM (active)	–
CC(C)n1c(=O)cc(N[C@@H](C)c2ccccc2)[nH]c1=O	3.43%	–	–
O=C(O)C[C@H]1CCc2c1[nH]c1ccc(OCc3ccc(C4CCCC4)c(C(F)(F)F)c3)cc21	-58.1%	–	–
Cn1cc(/C=C/C(=O)c2cccc(F)c2)cc1/C=C/C(=O)NO	–	14.8 µM (active)	–

SMILES	activity change, negative = viability loss	Potency	outcome
Nc1nccc(-c2c(-c3ccc(F)cc3)ncn2C2CCN(Cc3ccon3)CC2)n1	–	7.42 µM (active)	–
CC1(C)S[C@H]2[C@H](NC(=O)[C@@H](N)c3ccc(O)cc3)C(=O)N2[C@H]1C(=O)O	–	–	inactive
CC(C)(NS(=O)(=O)c1ccc2c(Cl)cnc(N=C(N)N)c2c1)C(=O)O	9.9%	–	–
CCS(=O)(=O)N1CCC(C(C)n2c(C)c(C(=O)NCc3c(OC)cc(C)[nH]c3=O)c3ccccc32)CC1 (stereo not drawn)	-21.1%	–	–
CN1CCN(C(=O)[C@H]2[C@@H](C(=O)O)[C@H]3CC[C@@H]2O3)CC1	9.83% [at 9.23 µM]	–	–
CC(=O)N1CCN(c2ccc(NC(=O)Cc3cnc(-c4ccnc(F)c4)c(C)c3)nc2)CC1	-14.8%	–	–
O=C(O)CCCCN(CCc1ccccc1OCc1ccc(CCc2ccccc2)cc1)Cc1ccc(C(=O)O)cc1	-1.56%	–	–
CC(=O)N[C@H]1[C@H](O[C@@H]2c3ccc(c(Cl)c3)Oc3cc4cc(c3O[C@@H]3O[C@H](CO)[C@@H](O)[C@H](O)[C@H]3NC(=O)CCCCCCCC(C)C)Oc3ccc(cc3Cl)C[C@H]3NC(=O)[C@H](N)c5ccc(O)c(c5)Oc5cc(O)cc(c5)[C@H](NC3=O)C(=O)N[C@H]4C(=O)N[C@H]3C(=O)N[C@@H]2C(=O)N[C@@H](C(=O)O)c2cc(O)cc(O[C@H]4O[C@H](CO)[C@@H](O)[C@H](O)[C@@H]4O)c2-c2cc3ccc2O)O[C@H](CO)[C@@H](O)[C@@H]1O	8.68%	–	–
O=C(Nc1cccc(C(F)(F)F)c1)c1cccc2cc(Oc3cc(CO)ncn3)ccc12	-13.2%	–	–
NC1=N[C@@]2(c3cc(NC(=O)c4ccc(F)cn4)ccc3F)COC[C@H]2CS1	-7.06%	–	–
C[C@@H]1CC(=O)Nc2cccc(-c3ccc4c(c3)c(-c3cnn(C)c3)nn4C)c2N1	–	0.742 µM (active)	–
C=C1C[C@H]2C=Nc3cc(OCCCOc4cc5c(cc4OC)C(=O)N4CC(=C)C[C@H]4C=N5)c(OC)cc3C(=O)N2C1	-93.8%	–	–
O=c1ncccn1[C@@H]1O[C@H](CO)[C@@H](O)[C@H]1O	-14.7%	–	–
CONC(=O)Nc1ccc(-c2sc3c(c2CN(C)C)c(=O)n(-c2ccc(OC)nn2)c(=O)n3Cc2c(F)cccc2F)cc1	-20%	–	–
CC(C)(O)CC[C@@H](O)[C@](C)(O)[C@H]1CC[C@@]2(O)C3=CC(=O)[C@@H]4C[C@@H](O)[C@@H](O)C[C@]4(C)[C@H]3CC[C@]12C	9.22%	–	–
Cc1c(-c2c(-c3ccc(F)o3)sc3ncnc(O[C@@H](Cc4ccccc4OCc4ccnn4CC(F)(F)F)C(=O)O)c23)ccc(OCCN2CCN(C)CC2)c1Cl	–	0.662 µM (active)	–
